Compound activity (PubChem)
This is a sample that favours compounds with a hit; in the whole collection about 7.9% have one here.
SW480 rereplic: A quantitative high throughput screen for small molecules that induce DNA re-replication in SW480 colon adenocarcinoma cells; SW480 DNA re-replication, Hoechst DNA content imaging, 48 h; Potency, µM (doses to about 46.1 µM), for the others: at the top dose re-replication activation, most hits filed as activators; hit rate 1.8% among 340,000; further: % of control where 0% means no effect; nearly all actives have a fitted effect of over 55% in size
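Quantitative HTS format with DMSO vehicle controls; 48 hr drug incubation at 37 C, then 40 min Hoechst staining and scanning imager measurement at 405 nm excitation.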
MCF10A rerep: A quantitative high throughput screen for small molecules that induce DNA re-replication in MCF 10a normal breast cells; MCF 10A DNA re-replication, Hoechst nuclear intensity, 48 h; Potency, µM (titrated, usually from 46.1 µM), for inactives: top-dose activity, positive = re-replication, actives largely listed as activators; hit rate 2.9% among 350,000; AID 624296, 2012; further: % of control where 0% means no effect; nearly all actives have a fitted effect of over 50% in size
HT1080-NT tox: qHTS for induction of synthetic lethality in tumor cells producing 2HG: qHTS for the HT-1080-NT fibrosarcoma cell line; HT-1080-NT fibrosarcoma viability, CellTiter-Glo ATP luminescence, 48 h; Potency, µM (series often up to 46.1 µM), for inactives: at the top dose activity, negative = less viability, hits mostly cytotoxic; hit rate 1.6% among 360,000;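 further: NT is the 2HG producing partner of a matched IDH1 knockdown line; 0% = DMSO-treated cells and -100% = media-only wells without cells; nearly all actives have a fitted effect of over 55% in size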
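Viability of the 2HG-overproducing fibrosarcoma line after 48 hours of compound exposure at 37 degrees C was determined by luminescence with CellTiter-Glo, and concentration-effect curves were then fitted and categorized.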
KB-3-1 cytotox: qHTS assay for MDR1-selective chemotherapeutics: Primary screen using the parental adenocarcinoma cell KB-3-1. KB-3-1 viability, CellTiter-Glo ATP luminescence, 72 h. Potency, µM (series often up to 46.1 µM), usual class: cytotoxic. hit rate 1.4% among 400,000. AID 1347075, 2019; further: on the % scale 0 is the no-effect control and ±100 the full control effect; nearly all actives have a fitted effect of over 60% in size
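Parental KB-3-1 viability, qHTS format: 72 h compound exposure, 37 °C; CellTiter-Glo; media-only wells and DMSO plates as controls; concentration-effect fits on corrected data.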
KB-V1 cytotox: qHTS assay for MDR1-selective chemotherapeutics: Primary screen using the drug-selected MDR subline cells KB-V1; Potency, µM (top dose mostly 46.1 µM), most hits filed as cytotoxic; KB-V1 MDR cells viability, CellTiter-Glo, 72 h; AID 1347076, 2019; hit rate 3.4% among 400,000; further: on the % scale 0 is the no-effect control and ±100 the full control effect; nearly all actives have a fitted effect of over 60% in size
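KB-V1 cells (P-gp-expressing MDR subline of KB-3-1) in phenol-red-free DMEM with 10% FBS were exposed to library compounds over a concentration series for 72 h at 37 degrees C. Viability read by CellTiter-Glo luminescence; concentration-effect curves fitted after normalization.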
HT1080 IDH1KD tx: qHTS for induction of synthetic lethality in tumor cells producing 2HG: qHTS for the HT-1080-IDH1KD cell line; HT-1080 IDH1 knockdown viability, ATP luminescence, 48 h; Potency, µM (highest dose often 46.1 µM), inactives show at the highest dose activity, negative = toxicity, usual class: cytotoxic; hit rate 2% among 360,000; AID 686971, 2013;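 further: 0% = DMSO wells and -100% = cell-free medium wells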
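Assay cells: HT-1080 with IDH1 knockdown, 750 per well, RPMI/5% FBS. Exposure: 48 h at 37 °C following 2 h pre-incubation. Read: CellTiter-Glo luminescence; fitted concentration-response, curve class assigned.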
* hit, by the source's call; i = inactive; u = inconclusive; x = no result shown; ! = not active in a repeat; [ ] = remark or other dose. The call rests on the fitted dose curve; in most records, active means well fitted curve in the direction sought with a large enough effect; inconclusive means small, poorly fitted or top-dose-only effect, or another doubt; inactive means no such curve, though single readings can be large; an effect the other way counts as inactive or inconclusive. Potency means the concentration at half of the fitted maximal effect.

SMILES | SW480 rereplic | MCF10A rerep | HT1080-NT tox | KB-3-1 cytotox | KB-V1 cytotox | HT1080 IDH1KD tx
CC(C)(C)c1cc(O)ccc1O | u | 30µM* | x | x | x | x
CCOC(=O)C1(c2ccccc2)CCN(CCC(=O)Nc2ccccc2OC)CC1 | -27% | -1% | -4% | i | i | 4%
C#C[C@]1(O)CCC2C3C(=O)C=C4C(Cl)=CCC[C@]4(C)C3CC[C@@]21C (some centres undefined) | u | 18µM* | 10µM* | i | i | 33µM*
Cc1cccc(/C(N)=N/OC(=O)N2CCOCC2)c1 | u | u | u | i | u | 11µM*
O=c1[nH]cnc2nc(-c3ccc(N(CCCl)CCCl)cc3)[nH]c12 | 9.2µM* | 15µM* | u | u | u | 0.65µM*
COc1cc2c3cc1Oc1cc(ccc1O)C[C@@H]1c4c(cc(OC)c(O)c4Oc4ccc(cc4)C[C@H]3N(C)CC2)CCN1C | 10µM* | 18µM*! | 11% | i | u | 8%
Cn1c(NN=O)nc2ccccc21 | u | -8% | u | u | i | 4.6µM*
O=C(/C=C/c1ccc(F)cc1)NNC(=O)CCN1CCN(Cc2ccccc2)CC1 | u | 10µM* | 0% | u | i | -22%
COc1cc2c(c(OC)c1OC)-c1ccc(O)cc1C(NC(C)=O)CC2 (centres undefined) | 0.058µM* | 0.058µM* | u | u | u | u
C[C@@H](N)[C@@H](O)c1ccc(O)c(O)c1 | 10% | -1% | x | x | x | x
Cc1nn(-c2nc3ccccc3s2)c(C)c1Oc1ccccc1O | u | u | 13µM* | i | i | 13µM*
COc1ccc2c3c1OC1CC(O)C=CC31CCN(C)C2 (centres undefined) | 1% | -3% | 0% | i | i | 3%
O=c1c2ccccc2nc(CN2CCCCCC2)n1-c1ccc(F)cc1 | -8% | 24% | 6% | i | i | 1%
O=C(c1cccc(Cl)c1)C1CCCN(Cc2cccc3cnccc23)C1 (centres undefined) | -99% | u | 9.2µM* | u | i | u
Cc1ccc(CN2C3CCCC2CC(NC(=S)NCc2ccccc2)C3)cc1 (centres undefined) | u | 6% | 23µM* | i | i | u
CCCCc1nn2c(=O)cc(COC(=O)Cc3ccccc3)nc2s1 | x | x | x | i | u | x
Cn1nc(-c2ccc(OCC(=O)N3CCN(Cc4ccccc4)CC3)cc2)c2ccccc2c1=O | 9% | 16% | -4% | 5.8µM*! | 0.65µM*! | -14%
Cc1ccc(N=Nc2cc(C)ccc2N)cc1 | 7% | u | u | i | i | u
COc1ccc(NC(=O)CSc2nnc(Cc3cccn3C)n2CCc2ccccc2)c(OC)c1 | 2% | u | u | i | 3.3µM* | u
C[C@]12CCC3C(CC[C@H]4C[C@H](O)CC[C@]34C)C1CC(=O)[C@@H]2O (some centres undefined) | -7% | 1% | 6% | i | i | 11%
COC(=O)C1=C(c2ccc(-c3ccccc3)c(F)c2)C[C@@H]2CC[C@H]1N2C(=O)NCc1ccco1 | 26% | 21µM* | -24% | u | i | -11%
CN(C)CCNC(=O)C(=O)NCC1OCCCN1S(=O)(=O)c1cccs1 (centres undefined) | u | 1% | 4% | u | i | 5%
Cc1cc(O)cc2c1O[C@@](C)(CCC[C@@H](C)CCC[C@@H](C)CCCC(C)C)CC2 | u | 0% | 10% | i | i | 5%
Cc1ccc(-n2c(/C=C/c3cccc4ccccc34)nc3ccccc3c2=O)cc1 | x | x | x | i | i | x
COc1cc2c(c(OC)c1OC)-c1ccc(O)cc1[C@@H](NC(C)=O)CC2 | u | u | 0.033µM* | 0.016µM* | i | 0.016µM*
SMILES | SW480 rereplic | MCF10A rerep | HT1080-NT tox | KB-3-1 cytotox | KB-V1 cytotox | HT1080 IDH1KD tx
COc1cc(/C=N/NP(=S)(c2ccccc2)c2ccccc2)ccc1O | -1% | 11µM* | -1% | i | i | -25%
CCN(CC)C(=O)c1ccc(NC(=O)CCCSc2ccccc2)cc1 | -4% | 1% | 12% | i | i | 0%
O=C1CCCCC1 | -40% | 6% | 26% | i | i | 5%
COc1ccc(NC(=O)c2ccc(NC(=O)c3nc4nccc(C)n4n3)cc2)cc1 | 5% | -2% | -8%[9.24 µM] | i | u | -8%
O=C(CCc1nc(C2=CCN(Cc3cccc(Cl)c3)CC2)no1)Nc1ccccc1F | x | x | x | i | i | x
NC(=O)c1ccc(N)nc1 | u | -34% | 2.6µM* | i | u | 4.6µM*
CCCCCn1c(=O)c(C(=O)NCc2ccncc2)c(O)c2ccccc21 | u | u | -19% | 5.8µM* | 2.6µM* | -29%
CCOc1ccc(CN2C(=O)c3ccccc3Sc3ccc(C(=O)N4CCC5(CC4)OCCO5)cc32)cc1 | x | x | x | i | i | x
CC(CCl)OC(C)CCl (centres undefined) | u | 2% | -1% | i | i | 2%
CC(=O)[C@H]1CCC2C3CC[C@H]4C[C@@H](O)CC[C@]4(C)C3CC[C@@]21C (some centres undefined) | 14% | 5% | -5% | i | u | -2%
CC(C)Oc1cc(-n2c(=S)[nH]c3ccccc3c2=O)c(Cl)cc1Cl | 9% | 84% | -27% | u | 23µM* | u
COc1ccc(C(=O)c2c(C)n(CCN3CCOCC3)c3ccccc23)cc1 | u | 13% | x | x | x | x
CCOC(=O)c1cccc(-[n+]2c(-c3ccccc3)cc(-c3ccccc3)cc2-c2ccccc2)c1 | u | 1% | u | u | i | 18µM*
COc1cc(C2C(C#N)=C(N)Oc3cc(O)ccc32)cc(OC)c1OC (centres undefined) | -1% | 1% | 0.56µM* | 2.9µM* | u | u
